# Results filed as inconclusive are left out. Calls of active or inactive are those of the source. Calls follow the shape of the dose curve; as a rule, active = well fitted inhibition curve with a large enough effect; inconclusive = small, poorly fitted or top-dose-only effect, or effect the other way; inactive = flat fitted curve, though single readings scatter.
# Target: ATP-dependent 6-phosphofructokinase (Trypanosoma brucei brucei) (UniProt O15648)
# Test: qHTS Assay to Find Inhibitors of T. brucei phosphofructokinase: hit validation (AID 492961);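 also: luminescence reports ADP formed as PFK phosphorylates fructose-6-phosphate with ATP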
# Settings: T. brucei PFK, ADP-Glo luminescence; series mostly up to 51.4 µM; activity change, negative = inhibition: at the top concentration
# How it was run: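 Reaction: 0.1 M triethanolamine pH 8.0, 5 mM MgCl2, F6P 0.5 mM, ATP 0.1 mM, PFK 1.25 nM, 45 min RT. Read-out: ADP-Glo luminescence. Analysis: concentration-response fits, classed by r2 and efficacy.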
# % is scaled to controls: 0 for no effect and ±100 for the full control effect.
# Sequence of ATP-dependent 6-phosphofructokinase (Trypanosoma brucei brucei) (O15648 whole entry, looked up): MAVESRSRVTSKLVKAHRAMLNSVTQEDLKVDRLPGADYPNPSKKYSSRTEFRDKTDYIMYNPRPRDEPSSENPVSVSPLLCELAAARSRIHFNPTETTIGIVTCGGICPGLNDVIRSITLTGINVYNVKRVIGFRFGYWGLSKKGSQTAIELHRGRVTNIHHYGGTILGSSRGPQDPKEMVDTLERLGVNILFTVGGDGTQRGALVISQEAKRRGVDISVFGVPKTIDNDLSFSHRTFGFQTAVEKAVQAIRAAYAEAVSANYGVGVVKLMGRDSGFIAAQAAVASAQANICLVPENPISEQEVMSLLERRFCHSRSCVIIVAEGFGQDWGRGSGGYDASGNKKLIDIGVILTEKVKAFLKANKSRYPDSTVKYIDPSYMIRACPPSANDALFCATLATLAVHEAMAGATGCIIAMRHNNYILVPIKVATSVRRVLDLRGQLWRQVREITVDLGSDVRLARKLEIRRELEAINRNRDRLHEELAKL
row,Structure (SMILES),"activity change, negative = inhibition"
1,CCCCCCCCCCCCCCCCO,-5.2% (inactive)
2,CCOC(=O)C(C#N)=C(c1ccccc1)c1ccccc1,-6.41% (inactive)
3,NC1CCN(c2nc3c(cc2F)c(=O)c(C(=O)O)cn3-c2ccc(F)cc2F)C1 (stereo unspecified),4.82% (inactive)
4,NS(=O)(=O)Cc1noc2ccccc12,-5.68% (inactive)
5,CCc1oc2ccccc2c1C(=O)c1cc(Br)c(O)c(Br)c1,5.1% (inactive)
6,CN(Cc1ccc(C(C)(C)C)cc1)Cc1cccc2ccccc12,11.6% (inactive)
7,FC(F)(F)C(F)(F)C(F)(F)C(F)(F)C(F)(F)C(F)(F)C(F)(F)C(F)(F)Br,0.148% (inactive)
8,O=C(O)c1ccc(S(=O)(=O)N(Cl)Cl)cc1,6.38% (inactive)
9,CN1CCN(C2=Nc3ccccc3Sc3ccc(Cl)cc32)CC1,-1.63% (inactive)
10,CCCCCCCCCCCCOCCOCCOCCOCCOCCOCCOCCOCCOCCO,0% (inactive)
11,Cc1cccc(C)c1NC(=O)CN1CCCCCC1,-3.22% (inactive)
12,CCOC(=O)c1c(N)sc2c1CCN(Cc1ccccc1)C2,-8.47% (inactive)
13,CN1CCN(c2cc3c(cc2F)c(=O)c(C(=O)O)cn3-c2ccc(F)cc2)CC1,4.2% (inactive)
14,CCN(CC)CCOC(=O)C1(c2ccccc2)CCCC1,-2.79% (inactive)
15,C#C[C@]1(O)CC[C@H]2[C@@H]3CCC4=Cc5oncc5C[C@]4(C)[C@H]3CC[C@@]21C,5.94% (inactive)
16,CCCCC(CC)COC(=O)c1ccc(N(C)C)cc1 (stereo unspecified),7.17% (inactive)
17,Cc1cccc(C)c1NC(=O)c1ccccc1C(=O)O,-8.38% (inactive)
18,C[N+]1(CC2COC(c3ccccc3)(C3CCCCC3)O2)CCCCC1 (stereo unspecified),1.5% (inactive)

row,Structure (SMILES),"activity change, negative = inhibition"
1,Nc1ccc(C(=O)NCC(=O)O)cc1,-1.2% [at 24.3 µM] (inactive)
2,Cc1nc(-c2ccc(Cl)cc2)oc1COC(C)(C)C(=O)O,-4.2% (inactive)
3,CCN(CC)CCOc1ccc2c(c1)C(=O)c1cc(OCCN(CC)CC)ccc1-2,2.35% (inactive)
4,Cc1cccc(C)c1NC(=O)CN1CCCC1,-5.65% (inactive)
5,N/C(=N\N=C\c1ccc(Cl)cc1)N/N=C/c1ccc(Cl)cc1,-0.284% (inactive)
6,CCC(C(=O)OCCOCCN(CC)CC)c1ccccc1 (stereo unspecified),-10.8% (inactive)
7,CC(C)NCC(O)c1ccc2ccccc2c1 (stereo unspecified),-4.27% (inactive)
8,CN(C)CCOC(c1ccc(Cl)cc1)c1ccccn1 (stereo unspecified),-2.97% (inactive)
9,C/C=C/c1ccc(O)c(OC)c1,-2.1% (inactive)
10,CC(=O)O[C@]1(C(C)=O)CC[C@H]2[C@@H]3C=C(Cl)C4=CC(=O)CC[C@]4(C)[C@H]3CC[C@@]21C,0.613% (inactive)
11,NC(=O)c1ccccc1O,0.419% (inactive)
12,COc1ccc(-c2cc(C(F)F)nn2-c2ccc(S(N)(=O)=O)cc2)cc1F,-1.48% (inactive)
13,NCCNC(=O)c1ccc(Cl)cn1,0% (inactive)
14,O=C(O)CCC(=O)Nc1ccc(S(=O)(=O)Nc2nccs2)cc1,-1.57% [at 24.3 µM] (inactive)
15,O=S(c1cc(Cl)cc(Cl)c1O)c1cc(Cl)cc(Cl)c1O,-13.7% (inactive)
16,CCCCNc1ccc(C(=O)OCCOCCOCCOCCOCCOCCOCCOCCOCCOC)cc1,1.75% [at 24.3 µM] (inactive)
17,CC(=O)NC(=O)c1ccccc1O,-5.13% (inactive)
18,O=c1[nH]c(=O)n([C@H]2C[C@H](O)[C@@H](CO)O2)cc1F,-0.481% (inactive)
